Reference: PubChem BioAssay (NCI)
The panel holds about 79,000 compounds, 15% with a hit somewhere; the sample as a whole holds those more often. Unmarked numbers belong to inactive results. Active and inactive are the calls of the source. Cut-off read from the data, not from the text of the source: active = growth inhibition above about 70%; inactive = the rest.

Tests used:
[1] = NCI Yeast Anticancer Drug Screen. Data for the rad50 strain (AID 155);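 note: 0% = growth of vehicle-only cultures of the same strain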; settings: S. cerevisiae rad50 strain growth inhibition, active compounds read high
How it was run: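 Yeast carrying a defined DNA repair defect were exposed to test compounds, and growth was compared with vehicle-treated controls to give percent inhibition.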

[2] = NCI Yeast Anticancer Drug Screen. Data for the mec2-1 strain (AID 157); settings: S. cerevisiae mec2-1 strain, active compounds read high
How it was run: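 Readout is yeast growth inhibition, normalised to vehicle-treated controls, in the mec2-1 strain exposed to compound.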

[3] = NCI Yeast Anticancer Drug Screen. Data for the sgs1 mgt1 strain (AID 161);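 note: 0% = growth of cultures given vehicle only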; settings: S. cerevisiae sgs1 mgt1 strain, active compounds read high
How it was run: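 This yeast growth screen uses a strain with defined DNA-repair lesions; compound-treated growth is compared with vehicle-treated growth.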

[4] = NCI Yeast Anticancer Drug Screen. Data for the cln2 rad14 strain (AID 165);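 note: 0% = growth equal to vehicle treated cultures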; settings: S. cerevisiae cln2 rad14 strain, active compounds read high
How it was run: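 Relative to vehicle controls, growth inhibition of compound-treated cln2 rad14 yeast was recorded.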

[5] = NCI Yeast Anticancer Drug Screen. Data for the bub3 strain (AID 167); settings: S. cerevisiae bub3 mutant strain, active compounds read high
How it was run: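 Compounds were applied to a genetically altered yeast strain carrying a cell-cycle control defect. Growth inhibition was scored against vehicle-treated controls.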

[6] = NCI Yeast Anticancer Drug Screen. Data for the mlh1 rad18 strain (AID 175); settings: S. cerevisiae mlh1 rad18 strain growth inhibition, active compounds read high
How it was run: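 Test agents were incubated with a yeast strain of defined genotype (DNA damage repair defect). Inhibition of growth was derived by comparison with vehicle-exposed cultures.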

[7] = at 5.0 µM (retest, dose inferred, filed as 0.5)
[8] = at 50.0 µM (retest, dose inferred, filed as 5.0)

SMILES	growth inhibition [1, 7]	growth inhibition [1, 8]	growth inhibition ([1]; at 50.0 µM)	growth inhibition [2, 7]	growth inhibition [2, 8]	growth inhibition ([2]; at 50.0 µM)	growth inhibition [3, 7]	growth inhibition [3, 8]	growth inhibition ([3]; at 50.0 µM)	growth inhibition [4, 7]	growth inhibition [4, 8]	growth inhibition ([4]; at 50.0 µM)	growth inhibition [5, 7]	growth inhibition [5, 8]	growth inhibition ([5]; at 50.0 µM)	growth inhibition [6, 7]	growth inhibition [6, 8]	growth inhibition ([6]; at 50.0 µM)
COc1ccc2c(c1)CCC1OC(c3cccnc3)OC21 (configuration not stated)	-1%	18%	65.8%	-19%	-4%	36.9%	-3%	8%	75.8% (active)	-5%	11%	55%	10%	25%	30.6%	-10%	-15%	70.9% (active)
O=C(CC1CCCC(CC(=O)c2ccccc2)N1CCc1ccccc1)c1ccccc1 (configuration not stated)	39%	97% (active)	89.7% (active)	23%	99% (active)	90.6% (active)	41%	98% (active)	92.8% (active)	27%	97% (active)	91.8% (active)	41%	98% (active)	89.7% (active)	34%	98% (active)	89.2% (active)
Cc1ccc(NNC(=O)C(O)C(O)C(O)C(O)CO)cc1 (configuration not stated)	98% (active)	98% (active)	-2.2%	99% (active)	99% (active)	2.6%	99% (active)	99% (active)	7.85%	99% (active)	99% (active)	41.8%	98% (active)	99% (active)	8.25%	99% (active)	99% (active)	1.2%
CC(=O)Oc1ccc(/C=C/c2ccncc2)cc1	-164%	-78%	67.8%	-47%	-33%	44%	-65%	7%	60%	-58%	-32%	50.1%	-58%	6%	84.7% (active)	-157%	-69%	48.2%
CC(=O)c1c(O)c2ccc(Cl)cc2[nH]c1=O	73% (active)	90% (active)	79.2% (active)	36%	87% (active)	14.7%	79% (active)	95% (active)	83.2% (active)	25%	59%	31.5%	71% (active)	91% (active)	38.2%	72% (active)	94% (active)	66.7%
O=C1c2ccccc2C(=O)N1CCn1ccc(NC(c2ccccc2)(c2ccccc2)c2ccccc2)nc1=O	48%	48%	66.3%	28%	28%	74.9% (active)	50%	50%	67.2%	5%	5%	80.6% (active)	27%	27%	79.2% (active)	44%	44%	65.3%
CC(=O)OC(C)C1C2=C(C(=O)CC1(C)O)C(=O)c1c(ccc(-c3ccc4c(c3O)C(=O)C3=C(C4=O)C(C(C)OC(C)=O)C(C)(O)CC3=O)c1O)C2=O (configuration not stated)	21%	94% (active)	72.8% (active)	10%	95% (active)	79.6% (active)	44%	86% (active)	76.5% (active)	12%	67%	70.8% (active)	13%	85% (active)	70.7% (active)	28%	94% (active)	76.7% (active)
CC(=O)c1nc2ccccc2n1C(C)C(=O)c1ccccc1 (configuration not stated)	39%	37%	16.9%	23%	34%	21.6%	18%	74% (active)	68.4%	33%	24%	6.15%	-7%	35%	37.5%	18%	30%	-1.7%
COC(=O)C(=O)C(C(=O)c1ccc(F)cc1)c1nc2n(c1O)C(=N)N=N2 (configuration not stated)	1%	52%	39.6%	-17%	46%	77.6% (active)	19%	76% (active)	23.9%	14%	57%	59.9%	14%	67%	35.2%	24%	79% (active)	34.8%
